Results published in PubChem BioAssay AID1259313 (Sanford-Burnham Center for Chemical Genomics, 2017).
Out of some 340,000 compounds screened, about 8,500 (2.5%) were called active. The sample holds actives, similar compounds and a random draw of the others, so the mix is not that of the screen.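 Rule for the calls: active = melting temperature shift of at least 10% of the positive control shift, at one fixed dose; inactive = the rest.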

test system: Glutamate receptor ionotropic, NMDA 3A (GRIN3A) ligand-binding domain; assay: NR3A LBD thermal stabilization by compounds – biophysical, differential scanning fluorimetry, uHTS, primary screen (AID 1259313); settings: at 25 µM, hits give high values, 0% = protein alone, 100% = glycine-bound protein

Tm shift relative to glycine control, active:
COc1ccc(CNC(=O)c2nnn(CC(=O)Nc3cc(C)cc(C)c3)c2N)cc1 29.7%, CCOC(=O)N1CCN(C(=O)COc2ccc(Br)cc2)CC1 10.1%, Cc1ccc(-c2nnc(-c3ccc(NC(=O)c4cccs4)cc3)o2)cc1 22.2%, CC(C)=CCc1c(O)c(CC=C(C)C)c2occ(-c3ccc(O)cc3)c(=O)c2c1O 31.4%, COc1cccc(/C=N/Nc2ncc(C(F)(F)F)cc2Cl)c1O 24.2%, O=C(CSc1ccc(/C=N/NC(=O)c2cccc(F)c2)o1)Nc1ccccc1 12.4%, Cc1ccc(C(=O)Nc2nc3ccc(Cl)cc3s2)o1 11.1%, CCOc1ccc(S(=O)(=O)N/N=C(\C)c2ccc(Cl)c(Cl)c2Cl)cc1 16.2%, Cc1cc(Nc2ccc(Br)cc2)nc2ccccc12 45.6%, Nc1nonc1-n1nnc(C(=O)N/N=C/c2cc(Br)ccc2O)c1CSC1=NCCS1 11.5%

Tm shift relative to glycine control, inactive:
CCNC(=S)Nc1ccc(OC(F)(F)F)cc1 -1.13%, O=C(Nc1ccccc1)Oc1cccc2cccnc12 -3.82%, Cc1occc1C(=O)Nc1cccc(S(=O)(=O)N2CCOCC2)c1 0.26%, Cc1cc(Cl)ccc1OCCCC(=O)NCc1ccccn1 -3.24%, COc1cc(/C=C/CNC[C@H]2O[C@@H](n3cnc(C(N)=O)n3)[C@H](O)[C@@H]2O)ccc1O -1.5%, COc1cccc(NC(=O)CN(C)C(=O)/C=C/c2cc(OC)ccc2OC)c1 -3.12%, CCCC(=O)N(CCN1CCOCC1)c1nc2ccc(OCC)cc2s1 -6.33%, COc1ccc(C(=O)NCc2nnc(SCC(=O)NC3=NCCS3)n2C)cc1 -1.86%, CNC(=O)c1nnn(-c2ccccc2)c1C(=O)NC 4.23%, O=C(O)c1ccc([N+](=O)[O-])cc1Sc1ccsc1 1.67%, O=C(CN1CCN(S(=O)(=O)c2ccc(Br)cc2)CC1)Nc1ccccc1C(=O)c1ccccc1 -0.96%, CC(C)c1ccc(NC(=S)NC2CC3C=CC2C3)cc1 (stereo not drawn) 0.48%, CSc1ccccc1NC(=O)CN(C)CC(=O)Nc1ccc(Cl)cc1[N+](=O)[O-] 2.47%, O=C(c1ccc(OC2CCN(Cc3ccccn3)CC2)cc1)N1CCCCCC1 0.85%, O=C(CCN1C(=O)C2C3C=CC(C3)C2C1=O)Oc1ccc2ccccc2c1 (stereo not drawn) -2.31%, Cc1ccc(NC(=O)COC(=O)CN2CCCCCC2=O)c(C)c1 -0.17%, CSc1ncccc1C(=O)Nc1ccc2c(c1)OCO2 -2.2%, CCCc1cc(=O)oc2c(C)c(OC(C)C(=O)NCC(O)c3ccccc3)ccc12 (stereo not drawn) 0%, Cc1cc(NC(C)C)n2c(nc3ccccc32)c1C#N 0.92%, Cc1ccc(N/C(N)=N/c2nc(C(F)(F)F)cc(C(F)(F)F)n2)cc1 -6.73%, C=C(C)Cn1c(C)cc(C)c(S(=O)(=O)c2ccccc2C)c1=O 2.34%, CC(NC(=O)c1ccccc1)C(=O)OCC(=O)Nc1cccc(S(=O)(=O)N2CCCC2)c1 (stereo not drawn) -1.26%, O=C1CSC(c2ccc(Cl)cc2)N1 (stereo not drawn) 0.65%, CCOC(=O)C1CCN(C(=O)COC(=O)C2CCN(S(=O)(=O)c3ccc4c(c3)OCCO4)CC2)CC1 -0.43%, O=C(Cc1ccc(S(=O)(=O)N2CCCC2)s1)NC1CCCCCC1 -3.8%, COc1cccc(CNC(=O)c2nnn(CC(=O)Nc3cc(Cl)ccc3C)c2N)c1 2.58%, COC(=O)Cc1ccc(NC(=S)NCc2ccc(Cl)cc2)cc1 -5.66%, O=C(Nc1ccccc1C(=O)Nc1ccncc1)c1ccc([N+](=O)[O-])cc1 -13.8%, Cc1cccc(NC(=O)c2ccc3ccccc3n2)n1 -0.88%, CCN(CC(=O)NC(C)C)C(=O)c1cc(S(=O)(=O)N2CCCCC2)ccc1N1CCCCC1 -0.99%, O=C(NN1CCOCC1)c1cccc(F)c1 -0.08%, CC(=O)Nc1ccc(NC(=O)COc2ccc(S(=O)(=O)NC(C)c3ccccc3)cc2)cc1 (stereo not drawn) 0.44%, CCN(CC)CCCNC(=O)c1cn(C)c2ccc(S(=O)(=O)N(C)C3CCCCC3)cc2c1=O -1.61%, Cc1ccc(Oc2cnn(-c3ccccc3)c(=O)c2Br)cc1 -1.23%, CC(C(=O)c1ccc(-c2ccccc2)cc1)[n+]1cccc(Br)c1 (stereo not drawn) -2.4%, CCCNC(=O)Nc1ccccc1C(=O)Nc1ccc(OC)cc1 0%, CCOc1ccc(C(CCc2ccccc2)NC(=O)c2ccc(OC)c(OC)c2)cc1OCC (stereo not drawn) -0.18%, O=C(NN=CC=Cc1ccccc1)C(O)C(O)C(=O)NN=CC=Cc1ccccc1 (stereo not drawn) 3.13%, CC(C)(C)c1ccc(/C=C2\SC(=O)N=C2N)cc1 -1.96%, CCOc1cc(CNn2c(C)nnc2SCC(=O)NC(C)(C)C)ccc1OCC(=O)NC(C)(C)C -4.76%, COc1cc(CC(=O)NCc2cccs2)cc(OC)c1OC 2.82%, COc1cccc(OC)c1C(=O)OCC(=O)/C(C#N)=C(\C)N -2%, CC1=C(C(=O)OC(C)(C)C)C(c2ccc(Br)cc2)NC(=O)N1CCCC(=O)O (stereo not drawn) 0.08%, CCCCn1c(N)c(N(CCOC)C(=O)c2cccc(OCc3ccccc3)c2)c(=O)[nH]c1=O 1.68%, O=C(COC(=O)c1ccccc1)Nc1ccccc1Sc1ccccc1 5.64%, Cc1ccc(S(=O)(=O)N2CCC3(CC2)OCCO3)c(C)c1 -0.77%, CCOC(=O)C1CCN(Cc2ccc(-c3ccccc3)cc2)CC1 -0.95%, CC(=O)c1cc(-c2ccccc2)n(CC(=O)NC2CCCCC2)c1C 0.92%
